Source: PubChem BioAssay (Broad Institute)
An excerpt weighted towards active compounds, which were near 1.1% of everything screened.
ID4 SMM = binds human ID4 protein on microarray | P47928 | small molecule microarray, Flag-ID4 binding, fluorescence F/B | calls only | hit rate 1.2% among 31,000; call rule not given here;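 note: a binder raises fluorescence above local background on the spot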
STK33 kin inh = human STK33 kinase inhibition | Q9BYT3 | ADP-Glo luminescence, MBP substrate | inhibition, % at 12.5 µM | hit rate 0.44% among 27,000; in the data active = inhibition above about 20%
Target sequence (Q9BYT3 whole entry, looked up): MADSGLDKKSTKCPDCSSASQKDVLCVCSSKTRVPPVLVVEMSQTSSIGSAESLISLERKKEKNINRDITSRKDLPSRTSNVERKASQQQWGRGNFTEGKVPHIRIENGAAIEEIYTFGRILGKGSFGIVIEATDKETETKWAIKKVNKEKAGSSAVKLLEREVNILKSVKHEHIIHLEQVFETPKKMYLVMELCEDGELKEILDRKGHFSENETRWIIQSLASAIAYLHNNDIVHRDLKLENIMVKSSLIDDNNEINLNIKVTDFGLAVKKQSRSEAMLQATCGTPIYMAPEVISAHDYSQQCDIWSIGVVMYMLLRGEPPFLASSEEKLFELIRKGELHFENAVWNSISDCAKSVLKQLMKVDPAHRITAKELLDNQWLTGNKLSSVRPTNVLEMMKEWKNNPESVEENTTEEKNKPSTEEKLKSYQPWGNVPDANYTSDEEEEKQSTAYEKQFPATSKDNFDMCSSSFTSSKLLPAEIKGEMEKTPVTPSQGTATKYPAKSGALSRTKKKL
A number is an active result; - = inactive; . = no result given; + = active, no number.

SMILES | ID4 SMM | STK33 kin inh
C#Cc1cccc(Nc2ncnc3cc(OC)c(OC)cc23)c1 | - | 23
COc1cc2nccc(Oc3ccc(NC(=O)Nc4ccc(F)cc4F)c(F)c3)c2cc1OC | + | .
Cc1c(Br)c([N+](=O)[O-])nn1CC(=O)Nc1ccc(C#N)cc1 | - | -
C=C(C(=O)O)C(CCCCCCO)C(=O)O (configuration not stated) | + | -
CCn1c(SCC(=O)N2c3ccccc3CCc3ccccc32)nnc1-c1ccco1 | - | -
COc1ccc(NC(=O)CN2CCN(S(=O)(=O)c3ccccc3)CC2)cc1 | - | -
COC(=O)c1cc(OC)c(OC)cc1NC(=O)CN1CCCCC1 | - | -
COc1ccc(NC(=S)NCc2cccnc2)cc1OC | - | -
O=C1O[C@H](c2ccccc2)[C@H](c2ccccc2)N2[C@H]1[C@@H](C(=O)N1CCN(c3ncccn3)CC1)[C@]1(C(=O)Nc3ccc(C#CC4(O)CCCCCC4)cc31)[C@H]2c1ccccc1OCCO | . | -
C[C@H]1CN([C@@H](C)CO)C(=O)c2cc(NC(=O)Nc3ccc(F)cc3)ccc2O[C@@H]1CN(C)C(=O)Nc1ccc(F)cc1 | - | .
O=c1c(O)c(-c2ccc(O)cc2)oc2cc(O)cc(O)c12 | . | 33.5
COC(=O)c1ccc(NC(=O)CSc2nnc(-c3ccc(NC(C)=O)cc3)n2C)cc1 | + | -
C[C@@H]1CCCCO[C@@H](CN(C)C(=O)CCC(F)(F)F)[C@@H](C)CN([C@H](C)CO)C(=O)c2cc(NS(=O)(=O)c3cn(C)cn3)ccc2O1 | . | -
COc1ccc(-c2cnc3c(c2)C(=O)N([C@H](C)CO)C[C@@H](C)[C@H](CN(C)Cc2ccccn2)O3)cc1 | + | .
Cc1nn2c(CN(C(=O)CN3CCOCC3)c3ccccc3)nnc2c2ccccc12 | + | -
O=C(O)c1cc(NC(=O)C2CCCO2)cc(NC(=O)C2CCCO2)c1 (configuration not stated) | + | -
C=CCn1c(=O)c(C(=O)NCCO)c(O)c2ccccc21 | - | -
O=c1cc(-c2ccc(O)cc2)oc2cc(O)cc(O)c12 | . | 54.3
C[C@@H]1CN([C@H](C)CO)C(=O)c2cc(-c3ccncc3)cnc2O[C@@H]1CN(C)C(=O)C1CCOCC1 | + | .
COc1ccc(C(=O)NCc2n[nH]c(=S)n2C)cc1OC | - | -
C[C@@H]1CN([C@@H](C)CO)C(=O)c2cc(-c3cccnc3)cnc2O[C@H]1CN(C)C | + | .
C[C@H](CO)N1C[C@H](C)[C@H](CN(C)C(=O)Nc2ccc(F)cc2)Oc2ccc(NC(=O)Cn3cnnn3)cc2CC1=O | - | .
C[C@H]1CN([C@@H](C)CO)C(=O)Cc2cc(NC(=O)Cc3ccccc3)ccc2O[C@@H]1CN(C)C(=O)Nc1ccc2c(c1)OCO2 | - | -
CC(=O)Nc1ccc(NC(=O)CSc2nnc(-c3ccc(N)cc3)n2C)cc1 | - | -
Cc1cc(O)cc2oc3cc(O)cc(O)c3c(=O)c12 | . | -
SMILES | ID4 SMM | STK33 kin inh
C[C@@H]1CN([C@@H](C)CO)S(=O)(=O)c2ccc(C3=CCCC3)cc2O[C@H]1CN(C)C(=O)Nc1ccc2c(c1)OCO2 | + | .
CNC[C@H]1Oc2ccc(NC(=O)Cc3cn(C)c4ccccc34)cc2CC(=O)N([C@@H](C)CO)C[C@@H]1C | - | -
C=CCN1C(=O)[C@]2(O[C@H](CCn3cc(CCO)nn3)[C@@H]([Si](C)(C)c3ccc(OC)cc3)[C@@H]2C)c2cc(N3C(=O)c4cccc5cccc3c45)ccc21 | . | -
CC/C=C\C/C=C\C/C=C\CCCCCCCCCCCC(=O)O | - | -
O=c1c2ccccc2oc2ccc(O)cc12 | - | -
CC(NS(=O)(=O)c1ccc(Br)cc1)C(=O)Nc1ccccc1 (configuration not stated) | - | -
CNC[C@@H]1Oc2ccc(NC(=O)Cc3cn(C)c4ccccc34)cc2CC(=O)N([C@@H](C)CO)C[C@H]1C | + | .
C[C@@H]1CCCCO[C@H](CN(C)Cc2ccncc2)[C@H](C)CN([C@H](C)CO)C(=O)c2cc(NS(=O)(=O)c3ccccc3)ccc2O1 | - | .
O=C(CCCC(=O)Nc1ccccc1)Nc1ccccc1 | - | -
Cc1nn2c(CN(C(=O)c3cccs3)c3ccccc3)nnc2c2ccccc12 | - | -
COc1cc2ncnc(Nc3ccc(OCc4ccccc4)cc3)c2cc1OC | . | -
COc1cccc(-c2cnc3c(c2)C(=O)N([C@H](C)CO)C[C@@H](C)[C@H](CN(C)Cc2cccnc2)O3)c1 | + | .
COc1ccc(-c2cnc3c(c2)C(=O)N([C@H](C)CO)C[C@H](C)[C@H](CN(C)Cc2ccccn2)O3)cc1 | - | .
O=C(O)c1cn(C2CC2)c2cc(N3CCNCC3)c(F)cc2c1=O | - | -
COc1cccc(C(=O)/C=c2\[nH]c(=O)/c(=C\c3cccs3)s2)c1 | . | -
COC(=O)Nc1nc2ccc(C(=O)c3cccs3)cc2[nH]1 | - | 22.1
COc1cccc(OCC(=O)Nc2ccc(-c3nc4ccccc4[nH]3)cc2)c1 | + | -
COc1ccc(-n2c(/C=C/N(C)C)c([N+](=O)[O-])c3ccc(OC(C)=O)c(COC(C)=O)c32)cc1 | - | -
Cc1cc(F)c(Nc2ncnc3cc(OCc4ccccc4)ccc23)cc1O | - | .
COc1ccc(NC(=O)Nc2ccc3c(c2)C(=O)N([C@H](C)CO)C[C@@H](C)[C@@H](CN(C)C(=O)NC2CCCCC2)O3)cc1 | . | -
O=C1O[C@H](c2ccccc2)[C@H](c2ccccc2)N2[C@H]1[C@@H](C(=O)N1CCCCCCC1)[C@]1(C(=O)Nc3ccc(C#CC4=CCCCC4)cc31)[C@H]2c1ccc(OCCO)cc1 | . | 22
C[C@H](CO)N1C[C@H](C)[C@H](CN(C)S(=O)(=O)c2ccc(F)cc2)Oc2ccc(NC(=O)CCC(F)(F)F)cc2CC1=O | . | -
COc1ccc(OC)c2c(=S)c3ccccc3[nH]c12 | - | .
O=C(NCc1ccccn1)C1CCCN(S(=O)(=O)c2ccc(F)cc2)C1 (configuration not stated) | - | -
COc1ccc(CN=Cc2ccc(C(F)(F)F)cc2)cc1 | - | .
SMILES | ID4 SMM | STK33 kin inh
Cn1c(=O)c2c(nc(NCCN)n2C)n(C)c1=O | - | -
COc1cc(C2OCC3C(c4cc(OC)c(OC)c(OC)c4)OCC23)cc(OC)c1OC (configuration not stated) | - | -
C[C@@H]1CN([C@@H](C)CO)S(=O)(=O)c2ccc(C3=CCCC3)cc2O[C@@H]1CN(C)C(=O)Nc1ccc2c(c1)OCO2 | - | .
C[C@@H]1CCCCO[C@@H](CN(C)C(=O)CCC(F)(F)F)[C@H](C)CN([C@H](C)CO)C(=O)c2cc(NC(=O)c3ccncc3)ccc2O1 | - | .
COc1ccc(NC(=O)c2ccc(OC(C)C(=O)O)cc2)cc1Cl (configuration not stated) | + | -
O=c1cc(-c2ccccc2)oc2cc(O)cc(O)c12 | . | 33.1
O=C(C1=C[C@@H](c2ccc3c(c2)Cc2ccccc2-3)C[C@@H](OCCCCO)O1)N1CCN(Cc2ccc3c(c2)OCO3)CC1 | - | -
COc1cc(O)c2c(=O)cc(-c3ccc(O)cc3)oc2c1 | . | -
COc1ccc(N(Cc2cc3cc(C)ccc3[nH]c2=O)C(=O)c2ccccc2)cc1 | - | -
